Pf growth 96h: P. falciparum growth inhibition at 96 hour, primary screen for plastid delayed-death inhibitors | P. falciparum luciferase reporter growth, 96 h | Potency, µM (titrated, usually from 28.7 µM), for inactives: at the highest dose activity change, negative = inhibition, hits mostly inhibitors | 6.9% of 320,000 active | AID 504834; note: potency is the fitted concentration of half-maximal effect; % is set by controls: 0 for no effect and ±100 for the full control effect
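Erythrocytes infected with luciferase-expressing P. falciparum were dispensed at 2% hematocrit and 0.05% parasitemia (final), then incubated with compounds 96 hours at 37 C in 5% CO2. Luminescence after detection reagent addition reported growth.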
CHX counter: affects cycloheximide protein synthesis inhibition readout, counter-screen. cell reporter, cycloheximide protein synthesis inhibition counterscreen. max response, %. 12% of 300,000 active; in the data active = max response mostly above about 13%, no sharp cut-off; inactive = mostly below about 14%; note: read at 38.3 µM for the half of the compounds with a filed dose; 0% is about no effect
Pf growth 48h: P. falciparum growth inhibition at 48 hours (one generation); 5.9% of 310,000 active; AID 504832; Potency, µM (doses to about 28.7 µM), for inactives: top-dose activity change, negative = inhibition, usual class: inhibitors; P. falciparum luciferase growth in erythrocytes, 48 h; note: potency is the fitted concentration of half-maximal effect; % is set by controls: 0 for no effect and ±100 for the full control effect
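Cell-based growth assay: transgenic P. falciparum expressing firefly luciferase, cultured in red cells within RPMI 1640 containing 0.5% w/v Albumax, 24 mM bicarbonate and gentamycin. A drop in luciferase activity indicates inhibition.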
Shiga toxin inh: inhibitors of Shiga toxin in Vero cells. Vero cells, Shiga toxin protein synthesis inhibition reporter. inhibition, % at 38.7 µM. 9.2% of 290,000 active. AID 2315; in the data active = inhibition mostly above about 28%, no sharp cut-off; inactive = mostly below about 43%; note: 0% is about no effect
* marks the source's active call; other numbers are inactive results; ? = inconclusive; . = not tested or not shown; [ ] = another dose, or the depositor's remark. Sampled rows, rich in hits. Any-hit rate of the full collection: about 21%. Unless noted, calls come from the whole dose curve; as a rule, active = well fitted inhibition curve with a large enough effect; inconclusive = small, poorly fitted or top-dose-only effect, or another doubt; inactive = no such curve, though single readings can be large or run the other way.

SMILES	Pf growth 96h	CHX counter	Pf growth 48h	Shiga toxin inh
CCN(CC)S(=O)(=O)c1cccc(C(=O)N[C@H](C(=O)O)C(C)C)c1	17.0%	6.7	.	-3.5
Cc1ccc(CNC(=O)CCOc2ccc(C(C)(C)C)cc2)cc1	?	-4.5	.	-3.2
COc1ccc(-c2csc(NC(=O)COC(=O)c3ccco3)n2)cc1	258.6%	49.5*	136.8%	42.7*
O=[N+]([O-])c1cccc(S(=O)(=O)Nc2ccc(-c3ccc(N4CCCC4)nn3)cc2)c1	?	.	-10.5%	.
Cc1ccc(NC(=O)c2ccc(NC(=O)c3ccccc3)cc2)cc1C	1.17µM*	45.8*	25.2%	56.0*
c1ccc2[nH]c(-c3cnco3)cc2c1	38.6%	15.4	68.8%	.
Cc1ccc(C2=NN(CC(=O)NCCN(CC(C)C)CC(C)C)C(=O)CC2)cc1	1.6%	14.2	-45.7%	-16.7
C=C1C(=O)[C@@]23[C@H](O)C[C@@H]4C(C)(C)CC[C@H](O)[C@]4(C)[C@@H]2C[C@H](O)[C@@H]1[C@H]3O	4.15µM*	-1.5	9.28µM*	11.6
CC(=O)Nc1ccc2nc(NC(=O)c3ccco3)sc2c1	?	25.3*	173.6%	36.2*
Cc1ccc(OCc2cc(C(=O)NCCn3cccn3)no2)cc1C	?	22.2	18.7%	48.3*
CCc1ccc2[nH]c(=O)c(CN(Cc3ccccc3OC)Cc3nnnn3Cc3ccco3)cc2c1	?	7.5	4.65µM*	8.3
COc1ccccc1N(C)S(=O)(=O)c1ccc(C(=O)NC(C)(C)C)cc1	?	14.8	.	34.1
CC1=C(C)CC(C(=O)NCc2cccc(Cl)c2)C(C(=O)O)C1 (stereo not drawn)	13.1µM*	-2.7	10.2%	-14.9
Cc1sc2nc(CN3CCCCC3)nc(Nc3ccc4c(c3)OCCO4)c2c1C	?	1.0	9.28µM*	5.4
CC1CCN(C(=S)c2cn(Cc3ccccc3F)c3ccccc23)CC1	13.1µM*	7.8	7.38µM*	15.6
OC[C@@H]1[C@@H](O)[C@H](O)[C@H]2[C@@H](O)CCN21	.	-5.2	.	-5.3
c1ccc2c(-n3cccn3)cccc2c1	-18.0%	36.5*	49.3%	82.8*
COCC(=O)N(Cc1cc2cc(OC)ccc2[nH]c1=O)c1ccccc1	31.5%	16.4*	20.0%	33.8
CCOC(=O)C1(CC2CC2)CCN(C(=O)c2cc(OC)nc3ccccc23)CC1	0.4%	30.8*	?	87.9*
CC(=O)c1cccc(NC(=O)C(=O)Nc2cccc3ccccc23)c1	?	22.3*	115.1%	31.9*
O=C1c2ccccc2C(=Nc2ccccc2)C1c1cccc(Br)c1 (stereo not drawn)	4.15µM*	-2.7	?	-6.2
COC(=O)C1=C(COc2ccc(C=O)cc2OC)NC(=O)NC1c1cc(C)ccc1C (stereo not drawn)	27.8%	-1.4	0.0%	-11.5
CN(C)CCCN(C(=O)c1cc(-c2cccs2)nc2ccccc12)c1nc2c(F)cccc2s1	?	1.1	?	-9.0
Cc1cccc(CSc2nnc(CCCCCNC(=O)OC(C)(C)C)o2)c1	-8.7%	1.4	9.28µM*	36.0
COc1ccc(C(=O)CCNc2ccc(C)c(Cl)c2)cc1	46.7%	-1.9	4.3%	24.6
SMILES	Pf growth 96h	CHX counter	Pf growth 48h	Shiga toxin inh
O=C(C1CC=CCC1)N1CCN(S(=O)(=O)c2ccc(F)cc2)CC1 (stereo not drawn)	12.7%	.	10.0%	.
CC(C)Sc1nc2ccc(Br)cc2[nH]1	1.2%	36.3*	33.1%	88.2*
CN1C(=O)CC(c2ccco2)Sc2ccccc21 (stereo not drawn)	2.6%	-0.4	6.2%	24.5
COc1ccc(C(=O)Cc2nnc(C)s2)cc1	82.1%	48.4*	99.4%	105.4*
CCc1ccc(-c2cn(-c3nc(C)cc(C)n3)c(=N)o2)cc1	10.4µM*	22.9*	?	46.1
COc1ccccc1CN1C[C@@H]2C[C@@H](C3=Cc4cc(Cl)ccc4OC3)N3CCC[C@@]23C1=O	13.1µM*	-1.5	?	3.3
CC(C)(C)NC(=O)c1nc2nc(-c3ccccc3)cc(C(F)(F)F)n2n1	?	1.0	-28.5%	7.3
Cc1nc2ccc(NC(=O)c3nn(C(C)C)c(=O)c4ccccc34)cc2s1	?	-6.3	-13.8%	-17.1
CN(Cc1nc2ccccc2n1C)C(=O)c1ccco1	1.65µM*	-3.1	14.8%	-23.4
CC1(C(=O)O)CCC(C(=O)NNC(=O)c2ccccc2O)C1(C)C (stereo not drawn)	423.4%	-0.9	13.9%	-2.4
CC1SC(c2ccccc2)N(CC(O)c2ccc([N+](=O)[O-])cc2)C1=O (stereo not drawn)	75.0%	-5.9	11.7µM*	22.3
COc1cc(Cl)c(C)cc1NC(C)C(=O)Nc1cc(C(F)(F)F)ccc1N1CCOCC1 (stereo not drawn)	0.0657µM*	1.0	0.147µM*	-9.2
O=C1Nc2ccccc2/C1=C/c1ccccc1F	10.9%	13.1*	0.0%[0.00184 µM]	28.2
O=C(Nc1ccc(C(F)(F)F)cc1)c1cc(-c2cccnc2)nc2ccc(Br)cc12	?	-0.9	0.37µM*	-15.0
COc1ccc(COc2ccc3c(C)cc(=O)oc3c2)cc1	?	66.6*	209.5%	133.7*
CN1CCN(C(=O)c2cc(-c3cccc(Cl)c3)on2)CC1	11.4%	33.8*	65.7%	41.5
CCCC(=O)c1ccc(N2CCN(C(=O)OCC)CC2)c(F)c1	9.28µM*	23.1	4.8%	54.3
CCOC(=O)N1CCN(C(=O)c2ccc3c(c2)N(Cc2cccc(Cl)c2)C(=O)c2ccccc2S3=O)CC1 (stereo not drawn)	19.2%	2.0	7.38µM*	-1.6
CCOc1cc(C(=O)Nc2cccc(OCC(=O)N3CCOCC3)c2)cc(OCC)c1OCC	17.0%	-0.2	-1.4%	-4.7
Cc1cc(NS(=O)(=O)c2ccc(N)cc2)nc(C)n1	2.4%	.	-0.7%	.
Cc1oc(-c2ccccc2F)nc1CS(=O)CC(=O)NC1CCCCC1 (stereo not drawn)	17.7%	-1.8	0.4%	4.9
CCOC(=O)c1ccccc1NS(=O)(=O)c1ccc(OCC)cc1	9.28µM*	14.6	.	9.0
CN1CCN(/N=C/c2nc(-c3ccc(Cl)cc3)n3ccccc23)CC1	94.5%	32.1*	78.5%	39.0*
CCC(CO)N=C1CC(C)(C)CC(=O)/C1=C(/O)CCCN1C(=O)c2ccccc2C1=O (stereo not drawn)	-22.5%	-0.5	11.3%	-4.6
O=C(Nc1ccc2c(c1)C(=O)NC2=O)c1ccc2ncsc2c1	191.6%	22.2*	155.5%	92.5*
CCN(CC(=O)NC1CCS(=O)(=O)C1)C(=O)c1ccc(OC)c([N+](=O)[O-])c1 (stereo not drawn)	3.6%	.	9.0%	.
COc1ccc(O)c(C(=O)CC(=O)c2ccccc2)c1	417.6%	42.8*	401.1%	87.8
COc1ccc(/C=C/c2nnc(NC(C)=O)s2)cc1	-36.1%	35.2*	276.3%	72.3*
O=C(Nc1ccncc1)c1ccc(C(=O)Nc2ccncc2)cc1	72.9%	-1.1	-12.2%	-8.9

Source: PubChem
